Source: PubChem BioAssay AID1626 (SRMLSC, 2009)
Hit rate of the full screen: of about 220,000 compounds, about 2,000 (0.91%) were called active. Roughly 2% stayed inconclusive and do not appear here. Not all results are given here. Results with a measured potency or affinity are listed apart. Unmarked numbers belong to inactive results. Rule as the data show it: inconclusive = inhibition above about 80% without an active follow-up result; inactive = below that; test concentration not stated here.

Assay: M. tuberculosis H37Rv growth inhibitors, H37Rv strain (AID 1626);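 also: bacteria incubated seven days before Alamar blue readout; 0% = bacteria only wells and 100% = bacteria with antibiotic wells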
Conditions: hits give high values, concentration not given here
`CCN1CCN(C(=O)c2cn(CCOC)c(=O)c3c2c2ccccc2n3C)CC1` gave an inhibition of 2.91%.
`O=C(CCC1CCCN(C(=O)c2ccsc2)C1)N1CCN(c2ccccn2)CC1` (stereo not given) gave an inhibition of -1.82%.
With `COc1cccc(OC)c1C(=O)NC(=S)Nc1ccc2c(c1)OCCO2` the inhibition was 7.64%.
For `COC(=O)N/N=C/c1ccccc1`, the inhibition was 3.14%.
With `CC(C)(C)OC(=O)N1CCN(C(=O)Nc2ccc3c(c2)OCCO3)CC1` the inhibition was 3.99%.
With `CC(=O)NC(CCS(C)(=O)=O)C(=O)Nc1cc(Cl)ccc1Cl` (stereo not given) the inhibition was 4.83%.
Work on `COc1ccccc1NC(=O)CN1C(=O)NC(CC(C)C)C1=O` (stereo not given) yielded an inhibition of -11.7%.
For `CCc1nnc(NS(=O)(=O)c2ccc(N=Cc3c(C)[nH]n(-c4ccc(Cl)cc4)c3=O)cc2)s1`, the inhibition was 12.1%.
In the case of `Cc1ccc(-n2[nH]c(C)c(C=Nc3ccc(S(=O)(=O)Nc4nccs4)cc3)c2=O)c(C)c1`, the inhibition is reported as 45.6%.
Molecule `COc1ccc(NC(=O)CN(Cc2ccccc2)Cc2ccccc2)cc1S(N)(=O)=O` has an inhibition of 4.02%.
`O=[N+]([O-])c1ccc(-c2nc(NCc3ccccc3)c3ccccc3n2)cc1` showed an inhibition of -2.12%.
`CN(Cc1ccccc1)c1nc(-c2ccc([N+](=O)[O-])cc2)nc2ccccc12` showed an inhibition of 0.45%.
Work on `Cc1ccc(-c2nc(Cl)nc3ccccc23)cc1` yielded an inhibition of -2.37%.
Molecule `Cc1ccc(Nc2nc(-c3ccncc3)nc3ccccc23)cc1` has an inhibition of -4.95%.
Molecule `CC1(C(=O)N2CCN(c3ccccc3)CC2)CC1(Cl)Cl` (stereo not given) has an inhibition of 0.45%.
`COCCCNC(=O)CSc1nc2sc(C(=O)OC)c(C)c2c(=O)n1N` showed an inhibition of 7.98%.
Work on `CN(C)C(=O)Cn1c(SCC(=O)N2CCCc3ccccc32)nc2ccccc21` yielded an inhibition of -5.91%.
In the case of `Cc1ccc(OCc2nc3c4c(ncn3n2)-c2ccccc2CC42CCCC2)cc1`, the inhibition is reported as -1.61%.
`COc1ccc2c(c1)CCC/C2=N/OC(=O)c1ccccc1OC` gave an inhibition of 10.5%.
`CCCSc1nc2c(=O)[nH][nH]c(=O)c2n1Cc1ccccc1` gave an inhibition of -2.99%.
Work on `CCOC(=O)N1CCN(C(=O)CSc2nnc(-c3cc(OC)ccc3OC)o2)CC1` yielded an inhibition of 17.1%.
For `O=C(Nc1ccccc1-c1nnc(SCc2ccccc2)o1)c1ccccc1`, the inhibition was 8.97%.
Molecule `O=C(CSc1nnc(-c2ccccc2NC(=O)c2ccccc2)o1)OC1CCCCC1` has an inhibition of 61.5%.
`CCOC(=O)CSc1nnc(-c2ccccc2OC)o1` gave an inhibition of 10.6%.
With `COc1ccc(-c2nnc(SCC(=O)N3CCCCC3)o2)c(OC)c1` the inhibition was 3.89%.
In the case of `COC(=O)CSc1nnc(-c2ccccc2OC)o1`, the inhibition is reported as 1.84%.
In the case of `C#CCNC(=O)C1=C[C@@H](C)[C@H](CCCO)[C@@H](OCC)O1`, the inhibition is reported as -2.73%.
Molecule `O=C(CCn1[nH]c(=O)c2ccccc2c1=O)NCCO` has an inhibition of -2.07%.
With `COc1cccc(-c2nc(-c3ccc(NC(=O)c4ccncc4)cc3)no2)c1` the inhibition was 7.98%.
With `CC1(C)OC(=O)C(=NNc2ccc(Br)cc2)C(=O)O1` the inhibition was 76.6%.
In the case of `O=C1c2ccccc2C(=O)N1CCCCN(C(=O)c1cccc([N+](=O)[O-])c1)c1ccc(Cl)cc1`, the inhibition is reported as -4.65%.
`O=C1c2ccccc2C(=O)N1CCCCN(C(=O)c1ccc([N+](=O)[O-])cc1)c1ccc(Cl)cc1` showed an inhibition of -7.62%.
`CCOC(=O)C1(CCOc2ccccc2)CCN(Cc2ccc3c(c2)OCCO3)CC1` showed an inhibition of -3.31%.
With `O=c1[nH]c(=O)n(CCOc2ccc(Cl)cc2)cc1Br` the inhibition was -3.97%.
`COCCNC(=S)N1CCC(c2nc(-c3ccc(F)cc3)no2)CC1` showed an inhibition of -1.41%.
Molecule `CC1=Nc2ccccc2/C1=C/c1sc(=O)n(CC(=O)N2CCCC2)c1O` has an inhibition of -8.48%.
With `CC1=Nc2ccccc2/C1=C/c1sc(=S)n(-c2cccc(C(=O)O)c2)c1O` the inhibition was 4.52%.
For `CC(C)CN(CCC(=O)O)CC(C)C`, the inhibition was -0.69%.
For `CCOC(=O)c1cnc(-n2cc(C)cn2)nc1NCc1ccc2c(c1)OCO2`, the inhibition was 59.5%.
Molecule `CCOC(=O)c1cnc(-n2nc(C)cc2C)nc1Nc1ccccc1OC` has an inhibition of 25.4%.
Molecule `CCOC(=O)c1cnc(-n2nc(C)cc2C)nc1Oc1ccccc1F` has an inhibition of -2.19%.
Molecule `CCOC(=O)c1cnc(-n2nc(C)cc2C)nc1NCCO` has an inhibition of 4.03%.
Molecule `CCOC(=O)c1ccc(NCc2ccc3c(c2)OCO3)cc1` has an inhibition of 7.94%.
Molecule `CCOC(=O)c1cnc(-n2nc(C)cc2C)nc1N1CC(C)OC(C)C1` (stereo not given) has an inhibition of -1.14%.
With `O=C(Cn1c(=O)n(-c2ccccc2)c(=O)c2oc3ccccc3c21)Nc1ccccc1` the inhibition was -0.16%.
For `O=C1CC(=O)CC(c2ccccc2Cl)C1`, the inhibition was -8.51%.
`CCO[C@H]1OC(C(=O)O)=C[C@@H](C(C)(C)C)[C@@H]1CCCO` gave an inhibition of -7.81%.
For `NS(=O)(=O)c1ccc(C(=O)Nc2ccc(-c3nc4cccnc4s3)cc2)cc1`, the inhibition was 9.76%.
For `Cc1cc(C)c2c3c(cn2n1)c(=O)n(C)c(=O)n3C`, the inhibition was 4.42%.
Work on `O=C(CCCSc1nc2ccccc2[nH]1)NCc1ccccc1Cl` yielded an inhibition of -0.81%.
In the case of `Cc1cc2nc(CCl)cc(=O)n2[nH]1`, the inhibition is reported as 2.54%.
With `COCCn1cnc2c1c(=O)n(CC(=O)OCC#N)c(=O)n2Cc1ccccc1` the inhibition was 1.32%.
Work on `O=C(c1ccccc1)N1CCN(c2ccc([N+](=O)[O-])c(NCC3CCCO3)c2)CC1` (stereo not given) yielded an inhibition of 3.59%.
Molecule `O=C(COc1ccccc1)NC1CCCc2ccccc21` (stereo not given) has an inhibition of -1.62%.
`O=C(O)CSCC(=O)NC1CCCc2ccccc21` (stereo not given) gave an inhibition of 0.52%.
`Cc1cc(/C=C2/NC(=O)N(Cc3ccccc3F)C2=O)c(C)n1C(C)C` showed an inhibition of 7.35%.
With `Cc1nn(C(=O)c2cccc([N+](=O)[O-])c2)c(C)c1Sc1ccccc1` the inhibition was 0.41%.
Work on `Cc1ccc(OCc2nnc(SCC(=O)c3cccc([N+](=O)[O-])c3)n2C)cc1` yielded an inhibition of 3.44%.
`COc1ccc(NC(=O)C2CCC(N3C(=O)C4C5C=CC(C5)C4C3=O)CC2)cc1` (stereo not given) showed an inhibition of -14.2%.
Molecule `CC(=O)c1ccc(NC(=O)COc2ccc3c(c2)OCO3)cc1` has an inhibition of 14%.
For `COc1cc(NC(=O)COc2ccc(-n3ccnc3)cc2)cc(OC)c1`, the inhibition was 54.1%.
Work on `O=C(COc1cc(Cl)ccc1Cl)Nc1ccc2c(c1)CCC2` yielded an inhibition of 3.53%.
`O=C(COc1ccc2c(c1)CCC2)NCc1ccc(Cl)cc1` showed an inhibition of 13.4%.
Work on `O=C(COc1ccc(Cl)cc1)NCc1ccncc1` yielded an inhibition of 0.93%.
In the case of `O=C(COc1ccc2ccccc2c1)Nc1ccc(Cc2ccncc2)cc1`, the inhibition is reported as 11.6%.
With `O=C(O)COCC(=O)Nc1ccc2c(c1)CCC2` the inhibition was -2.88%.
In the case of `O=C(COc1ccc(-n2ccnc2)cc1)Nc1cccc(Cl)c1`, the inhibition is reported as 3.18%.
In the case of `Cc1ccc(/C=N/n2c(C)n[nH]c2=S)o1`, the inhibition is reported as -0.73%.
`Cn1c(SCc2nc3ccccc3[nH]2)nnc1-c1cccnc1` showed an inhibition of -8.31%.
With `Brc1ccccc1-n1nnc(-c2ccnc3ccccc23)n1` the inhibition was -5.72%.
In the case of `O=C(COc1cccc(Cl)c1Cl)Nc1ccc2c(c1)CCC2`, the inhibition is reported as -7.06%.
With `O=C(COc1ccc2c(c1)CCC2)NCc1cccc(Cl)c1` the inhibition was 13.9%.
Work on `COc1ccc(OCC(=O)Nc2cccc(OC)c2)cc1` yielded an inhibition of 0.47%.
Work on `COC(=O)COc1cccc(NC(=O)c2ccccc2)c1` yielded an inhibition of 10.8%.
Work on `O=C(COC(=O)c1cncc(Br)c1)Nc1ccc2c(c1)OCO2` yielded an inhibition of 2.32%.
For `O=C(COC(=O)c1ccc(F)cc1F)Nc1ccc2[nH]c(=O)[nH]c2c1`, the inhibition was 0.74%.
Molecule `CCCC(=O)Nc1ccc2oc(-c3ccncc3)nc2c1` has an inhibition of 0.51%.
In the case of `Cc1c(Cl)cccc1NC(=O)Cn1c(-c2ccc(F)cc2)noc1=O`, the inhibition is reported as -3.42%.
`Cc1c(O)c(S(=O)(=O)c2ccccc2)c(=O)n(-c2ccccc2)c1-c1ccccc1` showed an inhibition of -1.42%.
In the case of `NNC(=S)Nc1ccc(S(=O)(=O)N2CCOCC2)cc1`, the inhibition is reported as -8.51%.
In the case of `Cc1nc(NC(=O)c2ccc(Cl)cc2)sc1Cc1ccc2c(c1)OCO2`, the inhibition is reported as -0.23%.
`CCCOc1ccc(C(=O)Nc2nc(C)c(Cc3ccc4c(c3)OCO4)s2)cc1` gave an inhibition of 2.21%.
For `COc1cccc(C(=O)N(Cc2nc(-c3ccc(C)cc3)no2)C(C)C)c1`, the inhibition was -3.98%.
`COc1cc(/C=C/C(=O)OCC(=O)NC(=O)NC(C)C)cc(S(=O)(=O)N2CCc3ccccc32)c1OC` showed an inhibition of 3.06%.
Molecule `Cc1ccccc1CSCCNC(=O)Nc1ccccc1` has an inhibition of -0.63%.
In the case of `Cc1c2c(nc3ccccc13)OCC2`, the inhibition is reported as -16.5%.
`Cc1c2c(nc3ccccc13)CCC(C(C)(C)C)C2` (stereo not given) gave an inhibition of 6.35%.
`CCc1cccc(NC(=O)Cc2ccc([N+](=O)[O-])cc2)c1` showed an inhibition of 58.6%.
For `O=C(Nc1ccc([N+](=O)[O-])cc1)Nc1ccc(Cl)cc1F`, the inhibition was 9.88%.
In the case of `O=C(Cc1ccc([N+](=O)[O-])cc1)Nc1ccc(Cl)cc1`, the inhibition is reported as 3.56%.
For `Nc1c(C(=O)O)cnn1-c1ccc([N+](=O)[O-])cc1`, the inhibition was -2.22%.
In the case of `O=C(c1ccc(F)cc1)N1CCN(C2CCC(c3ccccc3)CC2)CC1` (stereo not given), the inhibition is reported as 5.5%.
For `CCOC(=O)c1ccc(NC(=O)CSc2nc(NC(=O)c3ccccc3)c3c(C)c(C)oc3n2)cc1`, the inhibition was 9.26%.
For `COc1cc(CCN2C(=O)N[C@@H](CCc3ccccc3)C(C(C)=O)=C2C)cc(OC)c1OC`, the inhibition was -6.61%.
Work on `O=C(N/N=C/c1ccc(O)c2ncccc12)c1cccc(Br)c1` yielded an inhibition of -4.1%.
`Oc1ccc(F)c2cccnc12` gave an inhibition of 44.5%.
For `COCc1cc(CN2CCCC2)c(O)c2ncccc12`, the inhibition was -1.29%.
In the case of `Oc1ccc(CN2CCN(Cc3ccccc3)CC2)c2cccnc12`, the inhibition is reported as -2.63%.
Molecule `OCc1ccc(O)c2ncccc12` has an inhibition of 1.86%.
In the case of `CC(C)COCc1ccc(O)c2ncccc12`, the inhibition is reported as 47.1%.
